Reference: PubChem BioAssay (NCATS)
Records with an inconclusive call do not appear. Unmarked numbers belong to inactive results. Activity calls are given as the source filed them. The call rests on the fitted dose curve; in most records, active means well fitted cell-killing curve with a large enough effect; inconclusive means small, poorly fitted or top-dose-only effect, or effect the other way; inactive means no such curve, though single readings can be large or run the other way.

Test: Quantitative High-Throughput drug screen in 47 multiple myeloma cell lines against the NCATS MIPE library collection: PCM6_Riken cell viability assay (AID 1919870);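 on viability (% of control): 100% = DMSO-only wells and 0% = media-only wells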
Conditions: CellTiter-Glo ATP, 48 h; series mostly up to 45.8 µM
Method in brief: (§1)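 ATP-based luminescence (CellTiter-Glo, 5 min RT incubation) quantified surviving cells following two days' treatment with MIPE 4.0 agents at 37 °C, 5% CO2.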
Further: nearly all actives have a fitted effect of over 30% in size.
Potency means the concentration at half of the fitted maximal effect.

SMILES | Potency | viability (% of control)
Cc1cc(O)c2c(c1)C(=O)c1cccc(O)c1C2=O | inactive | 
CCC(C(=O)O)C1CCC(C)C(C(C)C(O)C(C)C(=O)C(CC)C2OC3(C=CC(O)[C@@]4(CC[C@](C)(C5CC[C@@](O)(CC)C(C)O5)O4)O3)C(C)CC2C)O1 (stereo partly specified) | 4690 nM (active) | 
CC(=O)[C@]1(O)Cc2c(O)c3c(c(O)c2[C@@H](O[C@H]2C[C@H](N)[C@@H](O)[C@H](C)O2)C1)C(=O)c1ccccc1C3=O | 187 nM (active) | 
COc1cc(C=CC(=O)CC(=O)C=Cc2ccc(O)c(OC)c2)ccc1O | 9590 nM (active) | 
CN(CC(=O)N(Cc1ccc(C2CCCCC2)cc1)c1ccc(C(=O)O)c(O)c1)S(=O)(=O)c1c(F)c(F)c(F)c(F)c1F | 6620 nM (active) | 
CC(C)(C)[C@H](NC(=O)c1ccc(N)c(Cl)c1)C(=O)N1CCC[C@@H]1C(=O)N[C@H](C#N)CC(=O)O |  | 122% [at 3.51 µM]
COc1ccc2c(c1OC)C(=O)OC2[C@H]1c2c(cc3c(c2OC)OCO3)CCN1C (stereo partly specified) | 469 nM (active) | 
C[C@@H]1CC[C@@]2(OC1)OC1CC3C4CC=C5CC(O)CCC5(C)C4CCC3(C)C1[C@@H]2C (stereo partly specified) | inactive | 
COc1ccc(S(=O)(=O)Nc2cccnc2Nc2ccc(O)cc2)cc1 | 235 nM (active) | 
CC(=O)SCC(Cc1ccccc1)C(=O)NCC(=O)OCc1ccccc1 (stereo unspecified) | 1480 nM (active) | 
C[C@H](CCC(=O)O)[C@H]1CC[C@H]2[C@@H]3[C@H](O)C[C@@H]4C[C@H](O)CC[C@]4(C)[C@@H]3CC[C@]12C | inactive | 
CCOc1cc2ncc(C#N)c(Nc3ccc(OCc4ccccn4)c(Cl)c3)c2cc1NC(=O)C=CCN(C)C | 332 nM (active) | 
C=CC(=O)N1CCc2ccc(-n3c(=O)ccc4cnc5ccc(-c6cnn(C)c6)cc5c43)cc21 | 1660 nM (active) | 
NC[C@H]1O[C@H](O[C@H]2[C@@H](O)[C@@H](O[C@H]3O[C@H](CO)[C@@H](O)[C@H](N)[C@@H]3O)[C@H](N)C[C@@H]2N)[C@H](N)C[C@H]1O | inactive | 
N#CNC(=NCCCCCCOc1ccc(Cl)cc1)Nc1ccncc1 | 1 nM (active) | 
C[C@H]1COc2c(N3CCN(C)CC3)c(F)cc3c(=O)c(C(=O)O)cn1c23 | inactive | 

SMILES | Potency | viability (% of control)
Oc1cc(-c2nc(-c3ccccc3)[nH]c2-c2ccncc2)ccc1Cl | 2960 nM (active) | 
O=c1[nH]c(=O)n([C@H]2C[C@@H](O)[C@@H](CO)O2)cc1C=CBr | inactive | 
COC[C@H](NC(=O)c1cnc(C)s1)C(=O)N[C@@H](COC)C(=O)N[C@@H](Cc1ccccc1)C(=O)[C@@]1(C)CO1 | 187 nM (active) | 
CN(C)CCN1C(=O)c2cccc3cc(N)cc(c23)C1=O | 16600 nM (active) | 
CCNC(=O)Nc1ccc(-c2nc3c(c(N4CCOC[C@H]4C)n2)CCN(C2COC2)C3)cc1 | 1320 nM (active) | 
COC(=O)[C@H](CCCN=C(N)N)NS(=O)(=O)c1ccc(C)cc1 | inactive | 
COc1cc([C@@H]2c3cc4c(cc3[C@@H](O[C@@H]3O[C@@H]5CO[C@@H](c6cccs6)O[C@@H]5[C@H](O)[C@@H]3O)[C@H]3COC(=O)[C@H]23)OCO4)cc(OC)c1O | 662 nM (active) | 
CC(C)c1cnn2c(NCc3ccccc3)cc(NCCCCCCN)nc12 | 13200 nM (active) | 
O=C(CCCCCCC(=O)Nc1cccnc1)NO | 7430 nM (active) | 
COc1cc([C@@H]2c3cc4c(cc3[C@H](O)[C@H]3COC(=O)[C@@H]23)OCO4)cc(OC)c1OC | 332 nM (active) | 
NC(=O)N1CCC(CC(=O)N2CCC([C@H]3c4ncc(Br)cc4CCc4cc(Cl)cc(Br)c43)CC2)CC1 | 20900 nM (active) | 
CC(C)NC[C@@H](C(=O)N1CCN(c2ncnc3c2[C@H](C)C[C@H]3O)CC1)c1ccc(Cl)cc1 | 1320 nM (active) | 
C[C@H](NCc1ccc(OCc2cccc(F)c2)cc1)C(N)=O | 2090 nM (active) | 
O=C(c1ccc(F)cc1)N1CCC[C@H](c2nc(-c3ccc(F)cc3)no2)C1 | inactive | 
COc1cccc2c1C(=O)c1c(O)c3c(c(O)c1C2=O)C[C@@](O)(C(=O)CO)C[C@@H]3O[C@H]1C[C@H](N)[C@H](OC2CCCCO2)[C@H](C)O1 (stereo partly specified) | 1320 nM (active) | 
Nc1nc(N)c2nc(-c3cccc(O)c3)c(-c3cccc(O)c3)nc2n1 | 2640 nM (active) | 

Test: Quantitative High-Throughput drug screen in 47 multiple myeloma cell lines against the NCATS MIPE library collection: RPMI8226_ATCC cell viability assay (AID 1919871)
Conditions: RPMI8226 myeloma viability, CellTiter-Glo ATP luminescence, 48 h; series mostly up to 45.8 µM
Method in brief: as §1

SMILES | Potency
Cc1cc(O)c2c(c1)C(=O)c1cccc(O)c1C2=O | inactive
CCC(C(=O)O)C1CCC(C)C(C(C)C(O)C(C)C(=O)C(CC)C2OC3(C=CC(O)[C@@]4(CC[C@](C)(C5CC[C@@](O)(CC)C(C)O5)O4)O3)C(C)CC2C)O1 (stereo partly specified) | 2350 nM (active)
CC(=O)[C@]1(O)Cc2c(O)c3c(c(O)c2[C@@H](O[C@H]2C[C@H](N)[C@@H](O)[C@H](C)O2)C1)C(=O)c1ccccc1C3=O | 418 nM (active)
COc1cc(C=CC(=O)CC(=O)C=Cc2ccc(O)c(OC)c2)ccc1O | 30300 nM (active)
CN(CC(=O)N(Cc1ccc(C2CCCCC2)cc1)c1ccc(C(=O)O)c(O)c1)S(=O)(=O)c1c(F)c(F)c(F)c(F)c1F | 23500 nM (active)
Cn1cnc(=N)c2[nH]cnc21 | 264 nM (active)
COc1ccc2c(c1OC)C(=O)OC2[C@H]1c2c(cc3c(c2OC)OCO3)CCN1C (stereo partly specified) | 3720 nM (active)
C[C@@H]1CC[C@@]2(OC1)OC1CC3C4CC=C5CC(O)CCC5(C)C4CCC3(C)C1[C@@H]2C (stereo partly specified) | inactive
COc1ccc(S(=O)(=O)Nc2cccnc2Nc2ccc(O)cc2)cc1 | 526 nM (active)
C=C(C)[C@@H]1CC[C@]2(C(=O)O)CC[C@]3(C)[C@H](CC[C@@H]4[C@@]5(C)CC[C@H](O)C(C)(C)[C@@H]5CC[C@]43C)[C@@H]12 | 5260 nM (active)
CC(=O)OCC(=O)[C@@]1(O)CC[C@H]2[C@@H]3CCC4=CC(=O)CC[C@]4(C)[C@@H]3C(=O)C[C@@]21C | inactive
C[C@H](CCC(=O)O)[C@H]1CC[C@H]2[C@@H]3[C@H](O)C[C@@H]4C[C@H](O)CC[C@]4(C)[C@@H]3CC[C@]12C | inactive
c1cc(CN2CCCNCCNCCCNCC2)ccc1CN1CCCNCCNCCCNCC1 | inactive
C=CC(=O)N1CCc2ccc(-n3c(=O)ccc4cnc5ccc(-c6cnn(C)c6)cc5c43)cc21 | 1050 nM (active)
N#CNC(=NCCCCCCOc1ccc(Cl)cc1)Nc1ccncc1 | 41.8 nM (active)
C[C@H]1COc2c(N3CCN(C)CC3)c(F)cc3c(=O)c(C(=O)O)cn1c23 | inactive
Oc1cc(-c2nc(-c3ccccc3)[nH]c2-c2ccncc2)ccc1Cl | 16600 nM (active)
O=c1[nH]c(=O)n([C@H]2C[C@@H](O)[C@@H](CO)O2)cc1C=CBr | inactive
COC[C@H](NC(=O)c1cnc(C)s1)C(=O)N[C@@H](COC)C(=O)N[C@@H](Cc1ccccc1)C(=O)[C@@]1(C)CO1 | 187 nM (active)
CN(C)CCN1C(=O)c2cccc3cc(N)cc(c23)C1=O | 16600 nM (active)
CCNC(=O)Nc1ccc(-c2nc3c(c(N4CCOC[C@H]4C)n2)CCN(C2COC2)C3)cc1 | 743 nM (active)
CCOC(=O)[C@H](CCc1ccccc1)N[C@@H](C)C(=O)N1[C@@H](C(=O)O)C[C@H]2CCC[C@@H]21 | 20900 nM (active)
O=C(CCCCCCC(=O)Nc1cccnc1)NO | 16600 nM (active)
COc1cc([C@@H]2c3cc4c(cc3[C@H](O)[C@H]3COC(=O)[C@@H]23)OCO4)cc(OC)c1OC | 469 nM (active)
O=c1ccn([C@@H]2O[C@H](CO)[C@H](O)[C@@H]2F)c(=O)[nH]1 | inactive
NC(=O)N1CCC(CC(=O)N2CCC([C@H]3c4ncc(Br)cc4CCc4cc(Cl)cc(Br)c43)CC2)CC1 | 16600 nM (active)
CC(C)NC[C@@H](C(=O)N1CCN(c2ncnc3c2[C@H](C)C[C@H]3O)CC1)c1ccc(Cl)cc1 | 11800 nM (active)
C[C@H](NCc1ccc(OCc2cccc(F)c2)cc1)C(N)=O | 16600 nM (active)
COc1cccc2c1C(=O)c1c(O)c3c(c(O)c1C2=O)C[C@@](O)(C(=O)CO)C[C@@H]3O[C@H]1C[C@H](N)[C@H](OC2CCCCO2)[C@H](C)O1 (stereo partly specified) | 7430 nM (active)
